Results with a measured potency or affinity are listed apart.

One assay relates to Staphylococcus aureus. Particulars: Concentration 32 ug.mL-1; ASSAY_TEST Inhibition of Bacterial Growth; detection method Absorption (OD600); MEDIA CAMHB; plate type 384well; NBS; CORNING #3640; time 18 hr.
The next assay deals with Escherichia coli. Particulars: Concentration 32 ug.mL-1; ASSAY_TEST Inhibition of Bacterial Growth; detection method Absorption (OD600); MEDIA CAMHB; plate type 384well; NBS; CORNING #3640; time 18 hr.

Turning to `Clc1cccc2[nH]c(-c3cscn3)nc12`, the Inhibition (commonly the drop in the measured response relative to a control, in per cent) in the assay on Staphylococcus aureus is on record as -11.71%; with Escherichia coli, -6.5%.

Regarding `CC(C)c1ccc(Cn2c(-c3cscn3)nc3c(Cl)cccc32)cc1`, the values for the Inhibition in the assay with Staphylococcus aureus and with Escherichia coli were 1.32% and -0.45%, respectively.

For `Clc1ccc2c(c1)nc(-c1cscn1)n2Cc1ccccc1`, the values for the Inhibition in the assay on Staphylococcus aureus and in the assay with Escherichia coli were -3.7% and -7.11%, respectively.

`Cn1c(-c2cscn2)nc2c(Cl)cccc21`: the Inhibition is on record as -0.57% with Staphylococcus aureus and -9.25% in the assay with Escherichia coli.

With `N#Cc1ccccc1-c1ccc(Cn2c(-c3cscn3)nc3c(Cl)cccc32)cc1`, the Inhibition with Staphylococcus aureus was 2.86%; in the assay on Escherichia coli it was 1.52%.

Take `N=C(Nc1ccccc1)c1cscn1`: the Inhibition is on record as -2.93% in the assay with Staphylococcus aureus and 3.08% with Escherichia coli.

Take `N#Cc1ccccc1-c1ccc(Cn2c(-c3cscn3)nc3ccccc32)cc1`: the Inhibition in the assay with Staphylococcus aureus is 0.09%; with Escherichia coli it was -0.92%.

`N#Cc1ccccc1-c1ccc(Cn2c(-c3cscn3)nc3cc(Cl)ccc32)cc1`: the Inhibition in the assay with Staphylococcus aureus is -3.28%; in the assay with Escherichia coli, -8.05%.

Take `N=C(Nc1ccccc1Cl)c1cscn1`: the Inhibition with Staphylococcus aureus is given as 4.17%; with Escherichia coli, 18.4%.

Consider `Clc1cccc2c1nc(-c1cscn1)n2Cc1ccccc1`, for which the Inhibition is recorded as -5.58% with Staphylococcus aureus and -9.3% in the assay on Escherichia coli.

Regarding `Fc1cc(Cn2c(-c3cscn3)nc3c(Cl)cccc32)cc(C(F)(F)F)c1`, the Inhibition with Staphylococcus aureus came out at 6.77%; in the assay on Escherichia coli, 3.26%.

On to `CCc1ccc(Nc2nc(N)c(-c3nc4ccccc4c(=O)n3-c3ccc(Cl)cc3)s2)cc1`, for which the Inhibition with Staphylococcus aureus is on record as 11.42%; in the assay with Escherichia coli, 0.09%.

With `Clc1ccc2nc(-c3cscn3)n(Cc3ccccc3)c2c1`, the figures for the Inhibition with Staphylococcus aureus and in the assay with Escherichia coli were -8.96% and -8.13%, respectively.

In the case of `N#Cc1ccccc1-c1ccc(Cn2c(-c3cscn3)nc3ccc(Cl)cc32)cc1`, the Inhibition in the assay with Staphylococcus aureus is on record as -8.21%; in the assay on Escherichia coli it was -6.57%.

For the molecule `Nc1nc(Nc2ccccc2)sc1-c1nc2ccccc2c(=O)n1-c1ccccc1`, the Inhibition in the assay on Staphylococcus aureus is 10.63%; in the assay on Escherichia coli it was 1.98%.

`CCc1ccc(-n2c(-c3sc(Nc4ccccc4)nc3N)nc3ccccc3c2=O)cc1`: the values for the Inhibition in the assay with Staphylococcus aureus and in the assay on Escherichia coli were 9.22% and -7.31%, respectively.

Turning to `Nc1nc(Nc2ccccc2)sc1-c1nc2ccccc2c(=O)n1-c1ccc(Cl)cc1`, the figures for the Inhibition in the assay with Staphylococcus aureus and with Escherichia coli were 3.1% and -14.74%, respectively.

For `N#Cc1ccc(Cn2c(-c3cscn3)nc3c(Cl)cccc32)cc1`, the Inhibition in the assay on Staphylococcus aureus is given as -3.58%; in the assay with Escherichia coli, -8.14%.

On to `CCc1ccc(Nc2nc(N)c(-c3nc4ccccc4c(=O)n3-c3ccc(CC)cc3)s2)cc1`, for which the Inhibition is 1.66% in the assay with Staphylococcus aureus and -1.71% with Escherichia coli.

On to `O=[N+]([O-])c1ccc(Cn2c(-c3cscn3)nc3ccccc32)cc1`, for which the values for the Inhibition in the assay on Staphylococcus aureus and with Escherichia coli were 0.92% and -6.04%, respectively.

On to `Cn1c(-c2cscn2)nc2cc(Cl)ccc21`, for which the Inhibition in the assay on Staphylococcus aureus was -4.5%; in the assay with Escherichia coli it was -10.62%.

With `Nc1nc(Nc2ccc(Cl)cc2)sc1-c1nc2ccccc2c(=O)n1-c1ccccc1`, the figures for the Inhibition with Staphylococcus aureus and with Escherichia coli were 3.07% and -2.8%, respectively.

For `CCc1ccc(Nc2nc(N)c(-c3nc4ccccc4c(=O)n3-c3ccccc3)s2)cc1`, the Inhibition in the assay on Staphylococcus aureus is reported as 14.54%; with Escherichia coli it was -0.69%.

These data come from ChEMBL document CHEMBL4513154, “CO-ADD screening of Jain University (India) compounds”.
